# In the library only some 0.85% were active in any assay of this set; here they are far more common.
# eLon inh = inhibitors of E. coli Lon protease, primary screen, biochemical, fluorescence polarization. P0A9M0. purified E. coli Lon protease. inhibition, % at 7.94 µM. actives 0.42% (n = 360,000); in the data active = inhibition above about 13%, passing the limit was not always enough;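 note: 0% = enzyme with probe and DMSO and 100% = no enzyme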
# C-LANA FP = inhibitors of KSHV C-LANA binding to DNA, primary screen, biochemical, fluorescence polarization, FAM-LBS DNA, MBP-C-LANA, single point. Kaposi's sarcoma herpesvirus LANA C-terminal domain (residues 932-1162) DNA binding. inhibition, % at 9 µM. actives 0.078% (n = 340,000);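 active = highest replicate inhibition at or above 60% at 9 µM, even if other replicates fall short; inactive = all replicates below 60% inhibition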;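 note: 0% = neutral control wells and 100% = 4 µM acridine orange control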
# EBNA-1 inhibitor = EBNA-1 DNA-binding inhibitors, primary screen, biochemical, fluorescence polarization. AID 1950, 2009. inhibition, % at 14.8 µM. actives 0.34% (n = 300,000); in the data active = inhibition above about 28%
# ZTA DNA inh = blocks Epstein-Barr virus ZTA, an EBNA-1 counter-screen; P03206; ZTA-DNA binding, fluorescence polarization; inhibition, % at 11 µM; actives 0.15% (n = 320,000); in the data active = inhibition above about 33%
# Target sequence (P03206 whole entry, looked up): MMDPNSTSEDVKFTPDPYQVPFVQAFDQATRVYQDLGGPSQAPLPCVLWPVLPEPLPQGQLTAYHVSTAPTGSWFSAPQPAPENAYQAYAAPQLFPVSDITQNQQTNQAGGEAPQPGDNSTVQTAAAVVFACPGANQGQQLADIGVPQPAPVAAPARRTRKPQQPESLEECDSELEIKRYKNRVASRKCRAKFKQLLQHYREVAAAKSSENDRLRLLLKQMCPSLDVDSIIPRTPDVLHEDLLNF
# Keap1-Nrf2 PPI = Keap1-Nrf2 protein-protein interaction inhibitors, primary screen, biochemical, fluorescence polarization, single point | Kelch-like ECH-associated protein 1 (Homo sapiens), Q14145 | Keap1 Kelch-Nrf2 peptide fluorescence polarization, 1536-well | inhibition, % at 9.4 µM | actives 0.15% (n = 340,000); in the data active = inhibition above about 12%;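 note: human Keap1 Kelch domain with fluorescein labeled Nrf2 9mer peptide probe; 0% = neutral control wells and 100% = peptide positive control; higher means more block of Keap1 binding to Nrf2 peptide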
# E coli Lon conf = E. coli Lon protease inhibitor retest, confirmation, biochemical, fluorescence polarization; shares compounds with eLon inh; purified E. coli Lon; inhibition, % at 7.94 µM; actives 31% (n = 1,400); AID 602230, 2012; in the data active = inhibition above about 16%;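 note: 0% = enzyme with probe and DMSO and 100% = no enzyme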
# An asterisk follows results filed as active; i = inactive; ? = inconclusive; . = not tested or not shown; + = active, no number.
SMILES,eLon inh,C-LANA FP,EBNA-1 inhibitor,ZTA DNA inh,Keap1-Nrf2 PPI,E coli Lon conf
CCOc1ccc(OCC)c(S(=O)(=O)n2cnc(C)c2)c1,-1.5,-0.8,5.2,1.1,1.9,.
O=C(NNC(=O)c1ccc(Br)s1)c1cccc(Cl)c1,-1.6,0.9,.,-4.7,0.0,.
Cc1cc(Br)cn2c(Cc3ccsc3)c(-c3cccc(Cl)c3)nc12,-4.8,.,.,.,.,.
CC(=O)c1c2c3c(c(Br)ccc3n(C)c1=O)C(=O)c1ccccc1-2,49.7*,5.1,-2.0,0.5,2.9,21.4*
COCCN1CN(S(=O)(=O)c2ccccc2)c2nc3ccccc3nc21,26.0*,8.5,13.9,6.1,1.3,-22.4
Cc1ccc(C(=O)NCc2ccc3c(c2)OCO3)cc1,3.5,-1.0,3.3,0.6,0.4,.
COc1ccc(C(=O)NNS(=O)(=O)c2ccccc2)cc1OC,-0.4,-2.1,-5.4,-3.9,-1.3,.
OCc1ccccc1-c1cccc2nccn12,69.6*,.,.,.,.,4.9
CSCC[C@H](NC(=O)Cc1c(C)c2cc3c(C)c(C)oc3cc2oc1=O)C(=O)N[C@@H](C(=O)O)c1ccccc1,-3.3,.,.,.,.,.
Cc1ccc(SCC(=O)OCC(=O)N(CC(C)C)c2c(N)n(Cc3ccccc3)c(=O)[nH]c2=O)cc1C,1.1,-1.2,3.9,5.2,-2.6,.
CC(C(=O)N1CCCc2c1c(=O)oc1ccc(O)cc21)N1CCc2ccccc2C1 (centres undefined),16.2*,-1.4,-11.7,-1.4,0.9,+
CCCCN(C=O)c1c(CC)nc2ccc(C(=O)N(C)Cc3ccccc3)cn12,-5.5,.,.,.,.,.
CCN1CC=C2C(C#N)=C(N)C(C#N)(C#N)C(c3cc(Cl)ccc3Cl)C2C1 (centres undefined),27.5*,28.6,-7.2,19.0,?,-4.2
C#CCOCCOCCOCCNc1nc(N2CCN(C(=O)CCCCCCCCCCNC(=O)[C@H](CO)n3cc(CCCSC)nn3)CC2)nc(N2CCN(C(=O)CCCCCCCCCCNC(=O)[C@H](CCCCN)n3cc(CCO)nn3)CC2)n1,-8.8,0.1,.,.,-8.8,.
CN1CCN(CCCNC(=O)c2ccc(/C=C3\Oc4ccccc4N(Cc4ccccc4F)C3=O)cc2)CC1,-8.9,-2.2,4.3,23.2,-2.6,.
O=C(NCCCN1CCOCC1)c1ccc(Br)s1,3.5,0.6,-4.2,3.9,-3.1,.
COc1ccc(C(=O)OCC(=O)Nc2ccc(F)c(F)c2)cc1OC,14.0*,-2.0,4.6,-22.3,-0.6,-3.6
CCCOC(=O)C1C2C=CC(C2)C1C(=O)OCC(=O)c1ccccc1 (centres undefined),25.5*,0.5,-2.9,-15.2,-1.5,86.9*
N#CC1=C2N=C(N)c3ccccc3N2C2=C(C(=O)CCC2)C1c1ccccc1F (centres undefined),71.2*,3.1,-7.6,-5.1,2.6,3.8
Cc1ccnc(NS(=O)(=O)c2ccc(NC(=O)Cc3ccc(Br)cc3)cc2)n1,-2.6,-1.4,14.8,5.2,3.6,.
Cc1cccc(C)c1NC(=O)C(C)Sc1n[nH]c(-c2ccncc2)n1 (centres undefined),-2.3,0.4,-3.9,4.8,-1.2,.
CC(C)Cn1c(NCCN(C)C)nc2c1c(=O)[nH]c(=O)n2C,23.8*,-0.4,-12.4,9.9,1.3,0.8
CC(=O)NC(C)(c1ccccc1)c1nc(/C=C/c2ccccc2)cs1 (centres undefined),-6.4,.,.,.,.,.
COCCCn1c(C)cc(C(=O)CN2c3cccc4cccc(c34)S2(=O)=O)c1C,-1.6,0.9,.,-0.4,-4.8,.
O=C(c1cnccn1)N1CCN(S(=O)(=O)c2ccc3ccccc3c2)CC1,20.1*,-1.0,-11.9,10.8,-5.9,1.2
SMILES,eLon inh,C-LANA FP,EBNA-1 inhibitor,ZTA DNA inh,Keap1-Nrf2 PPI,E coli Lon conf
CN(/N=C/c1ccc(N(C)C)cc1)C1=NS(=O)(=O)c2ccccc21,47.1*,-0.9,-12.5,2.5,-6.3,i
CC(=O)Nc1ccc(S(=O)(=O)NCc2ccc3c(c2)cc(C)n3C)cc1,48.5*,-0.5,-0.6,-5.7,-3.0,22.2*
COc1cc2[nH]c(=S)nc(NCc3ccccn3)c2cc1OC,26.2*,16.0,.,.,6.7,56.5*
COCCn1c2nc(=O)n(-c3ccccc3)c(=O)c-2nc2ccccc21,+,.,.,.,.,+
CCN(CC)S(=O)(=O)c1cc(NC(=O)CSc2nnc(N)s2)ccc1C,-2.5,0.9,.,-17.6,1.4,.
O=C1C(Cl)=C(NC2CCCCC2)C(=O)N1Cc1ccccc1,-4.7,0.8,-0.6,12.6,2.6,.
CCOC(=O)CCCCCC(=O)Nc1ccc2c(c1)C(=O)N([C@H](C)CO)C[C@H](C)[C@@H](CN(C)C(=O)Nc1ccccc1)OCCCC[C@@H](C)O2,4.1,.,.,.,.,.
COc1ccc(C2C3=C(CC(C)(C)CC3=O)Oc3ncn4nc(-c5ccccc5)nc4c32)cc1 (centres undefined),25.6*,1.9,.,.,-7.1,-5.5
O=C1CCCc2ccccc2N1Cc1ccccc1Cl,-5.3,0.7,3.9,-15.2,-1.1,.
Cc1cc(OCC(=O)N2CCOCC2)ccc1NC(=O)c1ccccc1C,16.6*,0.4,0.9,-4.8,-6.6,0.3
O=C(COc1ccc(F)cc1Cl)Nc1ccc(N2CCOCC2)cc1N1CCOCC1,15.8*,1.2,-0.7,8.3,-1.9,0.4
COc1ccc(NC(=O)Nc2ccc(OCc3ccccc3)cc2)cn1,24.9*,14.9,.,.,0.6,24.7*
COC(=O)CCC(=O)OC1(C)C(=O)C=C2C=C(C3CC3)N(C(CO)CO)C=C2C1=O (centres undefined),26.8*,3.0,0.9,-0.3,-6.4,6.8
CC(=O)OC1CC(C)(C)N(OC(=O)c2ccccc2)C(C)(C)C1,14.8*,0.0,-15.9,3.4,2.1,6.3
COc1ccc(CNC(=O)Nc2cccc(Cl)c2)cc1,-6.8,0.8,.,.,1.3,.
COCCNc1nc(Oc2cccc3ccccc23)c2sccc2n1,-7.9,.,.,.,.,.
Cc1ccc(CNc2ccc(O)cc2)cc1,19.8*,0.2,.,.,-5.8,-24.5
Cc1ccc(S(=O)(=O)NCCC(=O)NNC(=O)c2ccccc2O)cc1C,-4.6,-8.7,-15.3,-15.6,-1.6,.
COc1ccccc1N1CCN(C(=O)CCNC(=O)c2ccco2)CC1,11.7,0.7,.,8.6,-3.6,.
COc1ccc(C(C)=O)cc1CSc1nnc(-c2ccncc2)o1,92.9*,0.5,-10.6,19.6,-1.5,-22.1
CC(CN1c2ccccc2Sc2ccccc21)N(C)C (centres undefined),6.5,0.3,4.2,-7.2,-0.5,.
Cc1cc2ncn(-c3ncccc3[N+](=O)[O-])c2cc1C,24.7*,-0.1,0.1,-16.9,1.2,1.0
COc1ccc(N2C(=O)C3CCCN3C2c2ccccc2)cc1 (centres undefined),16.2*,-0.6,4.0,-4.8,-5.6,-7.7
O=C(CN1CCSCC1)N/N=C/c1ccc(F)c(F)c1,27.0*,-0.5,0.4,-2.2,-5.3,-1.0
COc1ccc(CCN(C)C(=O)c2cc(-c3ccc(C)cc3)nc3ccccc23)cc1OC,9.1,-1.3,2.5,-2.0,-1.5,.

# Screening data: PubChem, several laboratories
